{
  "source": "ChEMBL document CHEMBL3433997",
  "about": "“St. Jude Leishmania screening dataset” (2016)",
  "data": [
    {"target": "Solute carrier family 2, facilitated glucose transporter member 1 (Homo sapiens) (UniProt P11166)", "sequence (P11166 whole entry)": "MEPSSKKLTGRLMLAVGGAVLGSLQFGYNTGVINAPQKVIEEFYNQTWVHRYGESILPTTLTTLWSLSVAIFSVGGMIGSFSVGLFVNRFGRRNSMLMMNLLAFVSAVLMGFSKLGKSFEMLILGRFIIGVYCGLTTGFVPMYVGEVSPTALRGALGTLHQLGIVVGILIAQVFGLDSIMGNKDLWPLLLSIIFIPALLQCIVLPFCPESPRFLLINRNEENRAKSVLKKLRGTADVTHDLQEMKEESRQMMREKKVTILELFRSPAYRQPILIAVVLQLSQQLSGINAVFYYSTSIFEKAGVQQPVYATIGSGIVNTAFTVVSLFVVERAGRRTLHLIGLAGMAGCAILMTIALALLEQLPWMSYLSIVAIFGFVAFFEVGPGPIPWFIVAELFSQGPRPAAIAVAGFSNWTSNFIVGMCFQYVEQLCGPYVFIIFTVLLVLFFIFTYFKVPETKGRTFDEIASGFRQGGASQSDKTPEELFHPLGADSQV", "experiment": "ST_JUDE_LEISH: Cytotoxicity at 2uM final concentration against transgenic Leishmania Mexicana promastigotes LmGLUT1 that are glucose transport deficient and complemented with the human glucose transporter GLUT1. Activity is measured by DNA content using SYBR green in vitro", "format": "functional", "units": {"inhibition": "%"}, "values": [
      {"smiles": "O=C(/C=C/c1ccc(Cl)c(Cl)c1)NCCCCCN1CCC(NC(=O)NCCc2ccccc2)CC1", "inhibition": 1.48},
      {"smiles": "CCCCn1c(-c2ccco2)nc2c(c(=O)c3ccccc3n2C)c1=O", "inhibition": 8.79},
      {"smiles": "CN(C)c1ccc(CN2CCC(CNC(=O)c3cc(-c4ccccc4F)cs3)C2)cc1", "note": "(stereo not given)", "inhibition": 1.96},
      {"smiles": "CCOC(=O)c1c[nH]c2c(ccc3ccccc32)c1=O", "inhibition": -1.23},
      {"smiles": "COc1ccc2nccc([C@@H](O)CN3CCC(NCc4cc5ccccc5cn4)CC3)c2n1", "inhibition": 12.2},
      {"smiles": "CCOc1ccc2c(=NN=Cc3ccc(OC)c(OC)c3)cc(C)[nH]c2c1", "inhibition": 4.95},
      {"smiles": "C=CC(C)C1OC(=O)c2cc(OC)cc(OC)c21", "note": "(stereo not given)", "inhibition": 92.2},
      {"smiles": "O=S(=O)(NC1CCCCN(Cc2ccccc2O)C1)c1ccc(C(F)(F)F)cc1", "note": "(stereo not given)", "inhibition": 1.87},
      {"smiles": "CNC(=O)c1cnc(Nc2ccc(N3CCN(C)CC3)cc2)nc1Nc1cccc(OC(C)C)c1", "inhibition": 3.75},
      {"smiles": "CCCCN(CCCC)CCCN(CCCN(CCCC)CCCC)c1cc(C)nc(Nc2ccc3cc(Br)ccc3c2)n1", "inhibition": 12},
      {"smiles": "O=S(=O)(c1cccc(C(F)(F)F)c1)N1CCC(CO)(Cc2cccc(C(F)(F)F)c2)CC1", "inhibition": 9.13},
      {"smiles": "O=S(=O)(Nc1ccc(CCN2CCC(N3CCCCC3)CC2)cc1)c1ccc(Cl)cc1", "inhibition": 1.32},
      {"smiles": "c1ccc(C2=NN=C(c3ccccn3)C3C4CC(C23)C2C3CC(c5ccccc53)C42)nc1", "note": "(stereo not given)", "inhibition": 5.41},
      {"smiles": "O=C(/C=C/c1ccc(Cl)c(Cl)c1)NCCCCCN1CCCC(C(=O)Nc2ccc(F)c(Cl)c2)C1", "note": "(stereo not given)", "inhibition": 3.02},
      {"smiles": "CCCCCCN1CCN(Cc2cccc(NC(=O)c3cccc(OCC)c3)c2)CC1", "inhibition": 13.6},
      {"smiles": "O=C(Nc1ccccc1)N(Cc1ccc(-c2cccc(CNCc3ccc4c(c3)OCO4)c2)cc1)C1CCN(Cc2ccccc2)CC1", "inhibition": -0.01},
      {"smiles": "CCCCN1CCN(CCCNc2c3ccccc3nc3ccccc23)CC1", "inhibition": 68},
      {"smiles": "Oc1ccc2[nH]c(-c3ccc(F)cc3F)nc2c1CN1CCC(O)(c2ccccc2)CC1", "inhibition": -0.28},
      {"smiles": "O=C(Nc1cccc(CN2CCCN(Cc3ccsc3)CC2)c1)c1ccc(Cl)c(Cl)c1", "inhibition": 4.04},
      {"smiles": "C=C[C@]1(C)C[C@@H](OC(=O)NC(=O)CCCS(=O)(=O)c2nnc(C)s2)[C@]2(C)[C@H](C)CC[C@]3(CCC(=O)[C@H]32)[C@@H](C)[C@@H]1O", "inhibition": 11.1},
      {"smiles": "O=C(Nc1ccc(-c2cccc(-c3nc4ccccc4[nH]3)c2)cc1)c1cnn2cccnc12", "inhibition": 7.76},
      {"smiles": "Cc1ccccc1Oc1ccc(Nc2ccnc(Nc3cccc(C(N)=O)c3)n2)cc1C(F)(F)F", "inhibition": 4.26},
      {"smiles": "CS(=O)(=O)NCCCNCc1ccc(-c2cccc(-c3nc4cc(F)ccc4[nH]3)c2)cc1", "inhibition": -2.11},
      {"smiles": "Cc1cc(NC2CCN(CC3CCCCC3)C2)nc(Nc2ccc(Br)cc2)n1", "note": "(stereo not given)", "inhibition": -0.39},
      {"smiles": "CN(C)CCNC(=O)N1CCCN(c2ncnc3cc(-c4ccccc4)sc23)CC1", "inhibition": 8.06},
      {"smiles": "C#CCN(Cc1cc2c(=O)[nH]c(N)nc2cc1C)c1ccc(C(=O)N[C@@H](CCC(=O)O)C(=O)O)cc1", "inhibition": 6.81},
      {"smiles": "Cn1cncc1C(=O)Nc1cccc(-c2csc(-c3nc4ccccc4[nH]3)c2)c1", "inhibition": 2.44},
      {"smiles": "NC(=O)c1cccc(C(=O)Nc2cccc(-c3cccc(-c4nc5cc(F)ccc5[nH]4)c3)c2)c1", "inhibition": -0.39},
      {"smiles": "CCOc1ccc(-c2nc(NC(=O)COc3ccc(OC)cc3)sc2C)cc1", "inhibition": 9.63},
      {"smiles": "NC(=O)c1ccccc1OCC(=O)Nc1cccc(-c2cccc(-c3nc4ccccc4[nH]3)c2)c1", "inhibition": 0.34},
      {"smiles": "O=C(O)C[C@H](NC(=O)[C@@H]1CCCN1C(=O)c1cccc(-c2ccc(Cl)c(Cl)c2)c1)C(=O)O", "inhibition": 1.31},
      {"smiles": "N=C(NCCc1ccc(Cl)cc1)c1ccc(Cl)c(Cl)c1", "inhibition": 2},
      {"smiles": "CCN(Cc1ccc(-c2ccc(C(F)(F)F)cc2)cc1)C(=O)Cn1c(SCc2cccc(F)c2F)cc(=O)c2cc(CN3CCCCC3)ccc21", "inhibition": 0.46},
      {"smiles": "O=C(c1ccc(-c2cccc(-c3nc4cc(C(F)(F)F)ccc4[nH]3)c2)cc1)N1CCCCC1CN1CCC(O)C1", "note": "(stereo not given)", "inhibition": -0.47},
      {"smiles": "NOCCCOc1ccccc1", "inhibition": 0.04},
      {"smiles": "CC(C)(C)c1ccc(CN2CCC(NC(=O)c3cc(-c4cccc(C(F)(F)F)c4)cs3)C2)cc1", "note": "(stereo not given)", "inhibition": 0.92},
      {"smiles": "COc1ccc(C2CC(=O)C3=C(C2)NC(C)=C(C(=O)OC2CCCC2)C3c2cccc(O)c2)cc1OC", "note": "(stereo not given)", "inhibition": 4.21},
      {"smiles": "Nc1ccc(-c2csc(Nc3ccncc3)n2)cc1", "inhibition": 2.7},
      {"smiles": "CC1(C)N=C(N)N=C(N)N1OCc1cccc(C#N)c1", "inhibition": 2.81},
      {"smiles": "N=C1NC(c2ccccc2)(c2ccccc2)C(=O)N1CC=Cc1ccccc1", "inhibition": 7.01}
    ]}
  ]
}
